# Assay results published in PubChem BioAssay (NCATS).
# Inconclusive results are not listed. Entries that show only a call come without a potency. Activity calls are given as the source filed them. Calls come from the whole dose curve; as a rule, active = well fitted cell-killing curve with a large enough effect; inconclusive = small, poorly fitted or top-dose-only effect, or effect the other way; inactive = no such curve, though single readings can be large or run the other way. Non-standard residues stand in square brackets, D forms with d. Residues, ends and D or L forms follow the SMILES beside them. *: point of attachment. Sta = CC(C)C[C@H](N)[C@@H](O)CC(=O)O; Isovaleryl = CC(C)CC(=O)*
# Assay: Quantitative High-Throughput drug screen in 47 multiple myeloma cell lines against the NCATS MIPE library collection: KMS11_JCRBsus cell viability assay (AID 1919873); note: nearly all actives have a fitted effect of over 50% in size
# Conditions: KMS11 myeloma viability, CellTiter-Glo ATP luminescence, 48 h; series mostly up to 45.8 µM
# How it was run: (§1)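 Inhibition of viability over 48 h was scored by ATP content (CellTiter-Glo) in 500-cell wells. Zero and full viability were defined by media-only and DMSO-only wells.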
# Potency is the fitted concentration of half-maximal effect.
row,SMILES,Potency
1,CC(C)[N+]1(C)[C@@H]2CC[C@H]1CC(OC(=O)C(CO)c1ccccc1)C2 (some centres not stated),7.43 µM (active)
2,O=c1ccc2ccc(O)c(O)c2o1,inactive
3,CCOC(=O)C1=C[C@@H](OC(CC)CC)[C@H](NC(C)=O)[C@@H](N)C1,inactive
4,Cc1c(C(=O)NN2CCCCC2)nn(-c2ccc(Cl)cc2Cl)c1-c1ccc(Cl)cc1,23.5 µM (active)
5,Clc1ccc2c(N3CCN(CCCN4CCN(c5ccnc6cc(Cl)ccc56)CC4)CC3)ccnc2c1,inactive
6,Cc1ncc([N+](=O)[O-])n1CC(C)O (configuration not stated),inactive
7,O=C(OC1C[C@H]2CC[C@@H](C1)[N+]21CCCC1)C(O)(c1ccccc1)c1ccccc1 (some centres not stated),inactive
8,N=C(N=C(N)N)N1CCOCC1,inactive
9,Cc1ccc(C)c(OCCCC(C)(C)C(=O)O)c1,inactive
10,COc1ccccc1N1CCN(CCN(C(=O)C2CCCCC2)c2ccccn2)CC1,inactive
11,COc1cc2c(cc1OC)C1CC(=O)C(CC(C)C)CN1CC2 (configuration not stated),inactive
12,CC(C)CC(=O)N[C@H](C(=O)N[C@H](C(=O)N[C@@H](CC(C)C)[C@@H](O)CC(=O)N[C@@H](C)C(=O)N[C@@H](CC(C)C)[C@@H](O)CC(=O)O)C(C)C)C(C)C (Isovaleryl-VV[Sta]A[Sta]-OH),inactive
13,O=C(O)c1cn(-c2ccc(F)cc2)c2cc(N3CCNCC3)c(F)cc2c1=O,inactive
14,Oc1ccc2ccccc2c1SSc1c(O)ccc2ccccc12,13.2 µM (active)
15,O=C(O)c1cccnc1Nc1cccc(C(F)(F)F)c1,inactive

# Assay: Quantitative High-Throughput drug screen in 47 multiple myeloma cell lines against the NCATS MIPE library collection: KMS28BM_JCRB cell viability assay (AID 1919874); note: nearly all actives have a fitted effect of over 35% in size
# Conditions: CellTiter-Glo ATP, 48 h; series mostly up to 45.8 µM
# How it was run: as §1
row,SMILES,Potency
1,O=C(O)CCNC(=O)c1ccc(N=Nc2ccc(O)c(C(=O)O)c2)cc1,inactive
2,Cc1cc2c(s1)Nc1ccccc1N=C2N1CCN(C)CC1,inactive
3,CC(C)c1ccc2oc3nc(N)c(C(=O)O)cc3c(=O)c2c1,inactive
4,CCOc1cc(CC(=O)N[C@@H](CC(C)C)c2ccccc2N2CCCCC2)ccc1C(=O)O,inactive
5,CN(C)CCc1c[nH]c2ccc(Cn3cncn3)cc12,inactive
6,O=C(c1ccccc1)c1ccc2n1CCC2C(=O)O (configuration not stated),23.5 µM (active)
7,CCc1nc(N)nc(N)c1-c1ccc(Cl)cc1,inactive
8,CCCCN(CCCC)CCC(O)c1cc2c(Cl)cc(Cl)cc2c2cc(C(F)(F)F)ccc12 (configuration not stated),inactive
9,CC1(C)CCC(C)(C)c2cc(NC(=O)c3ccc(C(=O)O)cc3)ccc21,inactive
10,CCOC(=O)C(C)Oc1cccc2c(=O)n(CC(=O)Nc3ccc4c(c3)OCCO4)ccc12 (configuration not stated),inactive
11,CC(C)Oc1ccc2c(=O)c(-c3ccccc3)coc2c1,inactive
12,Nc1ccc(S(N)(=O)=O)cc1,inactive
13,COC(=O)C1=C(C)NC(C)=C(C(=O)OCCCN2CCC(c3ccccc3)(c3ccccc3)CC2)C1c1cccc([N+](=O)[O-])c1 (configuration not stated),inactive
14,C[C@@H](N)C1CCC(C(=O)Nc2ccncc2)CC1 (some centres not stated),inactive
15,C[C@]12CCC(=O)C=C1CC[C@@H]1[C@H]2[C@@H](O)C[C@@]2(C)[C@H]1CC[C@]2(O)C(=O)CO,inactive
16,C[C@H](Cc1ccc(O)c(O)c1)[C@@H](C)Cc1ccc(O)c(O)c1,23.5 µM (active)

row,SMILES,Potency
1,C=C(c1ccc(C(=O)O)cc1)c1cc2c(cc1C)C(C)(C)CCC2(C)C,inactive
2,CC(C)[N+]1(C)[C@@H]2CC[C@H]1CC(OC(=O)C(CO)c1ccccc1)C2 (some centres not stated),8.33 µM (active)
3,O=c1ccc2ccc(O)c(O)c2o1,inactive
4,CCOC(=O)C1=C[C@@H](OC(CC)CC)[C@H](NC(C)=O)[C@@H](N)C1,inactive
5,Cc1c(C(=O)NN2CCCCC2)nn(-c2ccc(Cl)cc2Cl)c1-c1ccc(Cl)cc1,23.5 µM (active)
6,Clc1ccc2c(N3CCN(CCCN4CCN(c5ccnc6cc(Cl)ccc56)CC4)CC3)ccnc2c1,inactive
7,Cc1ncc([N+](=O)[O-])n1CC(C)O (configuration not stated),inactive
8,O=C(OC1C[C@H]2CC[C@@H](C1)[N+]21CCCC1)C(O)(c1ccccc1)c1ccccc1 (some centres not stated),inactive
9,N=C(N=C(N)N)N1CCOCC1,inactive
10,Cc1ccc(C)c(OCCCC(C)(C)C(=O)O)c1,inactive
11,COc1ccccc1N1CCN(CCN(C(=O)C2CCCCC2)c2ccccn2)CC1,inactive
12,COc1cc2c(cc1OC)C1CC(=O)C(CC(C)C)CN1CC2 (configuration not stated),inactive
13,CC(C)CC(=O)N[C@H](C(=O)N[C@H](C(=O)N[C@@H](CC(C)C)[C@@H](O)CC(=O)N[C@@H](C)C(=O)N[C@@H](CC(C)C)[C@@H](O)CC(=O)O)C(C)C)C(C)C (Isovaleryl-VV[Sta]A[Sta]-OH),inactive
14,O=C(O)c1cn(-c2ccc(F)cc2)c2cc(N3CCNCC3)c(F)cc2c1=O,inactive
15,Oc1ccc2ccccc2c1SSc1c(O)ccc2ccccc12,23.5 µM (active)
16,O=C(O)c1cccnc1Nc1cccc(C(F)(F)F)c1,inactive
